# Among all 39,000 compounds or so, about 3,300 (8.5%) were called active. The sample holds actives, similar compounds and a random draw of the others, so the mix is not that of the screen.
# Tested on: HepG2
# Experiment: cytotoxicity call (relative viability < 0.9)
# Details: 10 µM
row,Compound,cytotoxicity call
1,C[C@@H]1CN([C@H](C)CO)C(=O)c2cc(NS(=O)(=O)c3ccc(F)cc3)ccc2O[C@@H]1CN(C)Cc1ccc(-c2ccccc2)cc1,active
2,CC(=O)Nc1nc(C(=O)O)cs1,inactive
3,C[C@@H]1[C@@H]([Si](C)(C)F)[C@H](CCO)O[C@@]12C(=O)N(Cc1ccccc1)c1ccc(N(C=O)c3ccccc3)cc12,inactive
4,C[C@@H]1CN([C@H](C)CO)C(=O)c2c(c3ccccc3n2C)-c2ccccc2CO[C@H]1CN(C)C(=O)Nc1ccccc1C(F)(F)F,inactive
5,C=CCc1ccccc1OCC(O)CNC(C)C.Cl (stereo not given),active
6,O=C(NCCCN1CCOCC1)[C@H]1[C@H](CO)[C@H]2Cn3c(cccc3=O)[C@@H]1N2C(=O)NC1CCCC1,inactive
7,COc1ccc(NC(=O)N2CCCCN3[C@H](CN(C)C(C)=O)[C@H](c4ccc(C#Cc5ccccc5)cc4)[C@@H]3C2)cc1,active
8,Cc1noc(C)c1NC(=O)Nc1ccc2c(c1)C(=O)N([C@@H](C)CO)C[C@H](C)[C@@H](CN(C)Cc1ccc3c(c1)OCO3)OCCCC[C@H](C)O2,inactive
9,C=C1C(CO)C(O)CC1n1cnc2c(=O)[nH]c(N)nc21.O (stereo not given),active
10,C[C@@H]1CCCCO[C@@H](CN(C)C(=O)C2CCCCC2)[C@H](C)CN([C@@H](C)CO)C(=O)c2cc(NC(=O)c3ccncc3)ccc2O1,inactive
11,C[C@@H]1CCCCO[C@@H](CN(C)S(=O)(=O)c2ccc(F)cc2)[C@@H](C)CN([C@H](C)CO)C(=O)c2cc(NC(=O)Nc3ccc(F)cc3)ccc2O1,inactive
12,C[C@@H]1CN([C@@H](C)CO)C(=O)c2c(c3ccccc3n2C)-c2ccccc2CO[C@H]1CN(C)Cc1cccc(C(F)(F)F)c1,inactive
13,NS(=O)(=O)c1ccccc1,inactive
14,CCS(=O)(=O)NCC[C@H]1CC[C@H](NS(=O)(=O)c2ccccc2C)[C@@H](CO)O1,inactive
15,C[C@@H]1CCCCO[C@@H](CN(C)C(=O)C2CCCCC2)[C@H](C)CN([C@H](C)CO)C(=O)c2cc(NC(=O)c3ccncc3)ccc2O1,inactive
16,C[C@H]1CCCCO[C@H](CN(C)C(=O)NC2CCCCC2)[C@@H](C)CN([C@@H](C)CO)C(=O)c2cc(NC(=O)c3ccncc3)ccc2O1,inactive
17,C[C@H](CO)N1C[C@H](C)[C@H](CN(C)C(=O)c2ccccc2F)Oc2ncc(C#Cc3ccncc3)cc2C1=O,inactive
18,COc1ccc(NC(=O)Nc2ccc3c(c2)C(=O)N([C@H](C)CO)C[C@@H](C)[C@@H](CN(C)CC2CCCCC2)OCCCC[C@H](C)O3)cc1,active

# Reference: the antibiotic and cytotoxicity screens of Wong et al. (2023)
